Hits are enriched below; roughly 19% of the tested compounds scored in any of these assays.
IL-1B inflam inh – blocks inflammasome-driven IL-1 beta release; 4.7% of 360,000 active; THP-1 LPS/ATP IL-1B secretion, AlphaLISA, 16 h; active compounds read low; activity change, % at 57.5 µM; AID 743279; in the data active = activity change below about -50%; inconclusive = mostly about -30% to -49%; also: % is scaled to controls: 0 for no effect and ±100 for the full control effect
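Secreted IL-1B measured by AlphaLISA bead assay after 16 h compound exposure of THP-1 cells; compounds (final up to 57.5 uM) added 1 h before LPS (250 ng/mL) and ATP (1.25 mM) stimulation; lower signal means less secretion.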
TDP1 inh – blocks human tyrosyl-DNA phosphodiesterase 1; Potency, µM (doses to about 130 µM), inactives show at the highest dose activity change, negative = inhibition, usual class: inhibitors; 0.28% of 350,000 active; Q9NUW8; recombinant TDP1, AlphaScreen DNA substrate cleavage; also: potency is read from the fitted curve at half-maximal effect; % is scaled to controls: 0 for no effect and ±100 for the full control effect; nearly all actives have a fitted effect of over 40% in size
Target sequence (Q9NUW8 whole entry, looked up): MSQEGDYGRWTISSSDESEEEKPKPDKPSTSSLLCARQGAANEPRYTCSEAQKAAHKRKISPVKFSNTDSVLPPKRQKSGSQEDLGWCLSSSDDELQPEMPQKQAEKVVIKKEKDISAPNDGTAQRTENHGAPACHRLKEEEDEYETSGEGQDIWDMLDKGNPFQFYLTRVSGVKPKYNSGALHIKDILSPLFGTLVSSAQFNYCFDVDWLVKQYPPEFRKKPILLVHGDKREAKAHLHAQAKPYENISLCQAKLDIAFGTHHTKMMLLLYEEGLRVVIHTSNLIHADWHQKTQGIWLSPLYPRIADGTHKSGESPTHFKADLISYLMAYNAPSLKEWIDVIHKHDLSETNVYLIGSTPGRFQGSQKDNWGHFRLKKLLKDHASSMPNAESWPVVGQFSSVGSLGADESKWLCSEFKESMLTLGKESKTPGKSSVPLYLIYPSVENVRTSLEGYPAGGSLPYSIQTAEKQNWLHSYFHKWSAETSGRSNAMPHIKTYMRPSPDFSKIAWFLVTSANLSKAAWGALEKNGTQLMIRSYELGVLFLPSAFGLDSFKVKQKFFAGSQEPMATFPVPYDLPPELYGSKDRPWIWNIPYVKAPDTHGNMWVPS
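Recombinant E. coli-expressed Tdp1 (1 nM) preincubated with compound 15 min at RT, then 5'-biotin/3'-phosphotyrosine-FITC DNA substrate (15 nM) added for 5 min. AlphaScreen beads (10 ug/ml) added, 10 min RT; tyrosine-FITC cleavage read as signal loss.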
TDP1 cell CPT – growth inhibition of DT40 Tdp1-/-;hTDP1 cells with camptothecin (screen for TDP1 inhibitors); chicken DT40 Tdp1-/-;hTDP1 cells + 20 nM CPT, ATP luminescence, 48 h; Potency, µM (doses to about 46.2 µM), without a hit: at the top dose activity change, negative = growth inhibition, hits mostly inhibitors; 12% of 420,000 active; AID 686979; also: potency is read from the fitted curve at half-maximal effect; % is scaled to controls: 0 for no effect and ±100 for the full control effect; nearly all actives have a fitted effect of over 55% in size
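Chicken DT40 Tdp1-/- cells complemented with human TDP1, 400 cells/well, exposed to compounds plus 20 nM camptothecin for at least 48 h at 37 C; viability read as ATP content by CellTiter-Glo luminescence.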
DT40 TDP1 no CPT – qHTS for Inhibitors of human tyrosyl-DNA phosphodiesterase 1 (TDP1): qHTS in cells in absence of CPT; DT40 Tdp1-/- hTDP1 cells, no CPT, ATP luminescence, 48 h; Potency, µM (doses to about 46.2 µM), without a hit: at the top dose activity change, negative = growth inhibition, hits mostly inhibitors; 15% of 420,000 active; AID 686978, 2013; also: potency is read from the fitted curve at half-maximal effect; % is scaled to controls: 0 for no effect and ±100 for the full control effect; nearly all actives have a fitted effect of over 55% in size
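Growth kinetics read by CellTiter-Glo luminescence after ≥48 hr at 37 °C. Cells: DT40 Tdp1-/- stably carrying human TDP1, 400 per well, compound exposure in the absence of CPT (DMSO vehicle).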
HepG2 viability – HepG2 cytotoxicity, counter-screen for TGF-b inhibitors | HepG2 CAGA-GFP viability, ATP luminescence, 18 h | Potency, µM (highest dose often 46.1 µM), inactives show at the top dose activity change, negative = cytotoxicity, actives largely listed as cytotoxic | 0.76% of 410,000 active | AID 588856; also: potency is read from the fitted curve at half-maximal effect
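HepG2 CAGA-GFP cells (1000/well, DMEM with 1% FBS) received compound, then TGF-beta at 500 pg/mL final, and were incubated 18 hours at 37 degrees C. Viability was read by CellTiter-Glo luminescence. Media-only wells were set as complete cell-killing and DMSO as no toxicity.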
TGFb SMAD3 inh – TGF-b pathway inhibition; Potency, µM (top dose mostly 46.1 µM), inactives show at the highest dose activity, negative = inhibition, actives largely listed as inhibitors; HepG2 CAGA-GFP TGF-b/SMAD3 reporter, GFP fluorescence, 18 h; TGF-beta stimulated, 500 pg/mL final; 1.2% of 410,000 active; also: potency is read from the fitted curve at half-maximal effect; % is scaled to controls: 0 for no effect and ±100 for the full control effect; nearly all actives have a fitted effect of over 65% in size
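GFP signal (ex488/em500-530) from TGF-beta-stimulated HEPG2 CAGA-GFP cells, 500 pg/mL final, 18 h at 37 degrees C in DMEM plus 1% FBS, normalized to unstimulated and DMSO-stimulated controls.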
An asterisk follows results filed as active; u = inconclusive; x = not tested or not shown; [ ] = dose if it differs, or a comment. Unless noted, calls follow the shape of the dose curve; as a rule, active = well fitted curve in the direction sought with a large enough effect; inconclusive = small, poorly fitted or top-dose-only effect, or another doubt; inactive = no such curve, though single readings can be large; an effect the other way counts as inactive or inconclusive.

SMILES | IL-1B inflam inh | TDP1 inh | TDP1 cell CPT | DT40 TDP1 no CPT | HepG2 viability | TGFb SMAD3 inh
CCCCNc1nc(-c2ccccc2)cc(C(F)(F)F)c1C(N)=O | -70.4* | -1.6%[56.1 µM] | u | u | -40.7% | u
CCCNC(=O)OC[C@@H]1O[C@H](CCO/N=C(\C)CCN2CCCc3nc(C)c(C)cc32)C=C[C@@H]1Oc1ccc(OC)cc1 | x | 7.9%[21 µM] | x | x | x | x
CC1CC(C)CN(C(=O)c2cccc3c2-c2ccccc2C3=O)C1 (configuration not stated) | 1.7 | x | u | u | -23.2% | u
N#Cc1c(NC(=O)/C=C/C(=O)O)sc2c1CCN(Cc1ccccc1)C2 | -3.0 | x | -20.7% | u | 2.1% | 38.8%
CC1=NC(Nc2nc(C)c3ccccc3n2)=NC(C)(C)C1 | -99.9* | 6.2% | 20.6µM* | 16.4µM* | -22.1% | 0.0%
CCOc1ccc(C(=O)/C=C/c2cn(CC(O)CN3CCc4ccccc43)c3ccccc23)cc1 (configuration not stated) | x | 10.1% | 7.31µM* | 8.2µM* | -34.1% | u
CCCC(=O)N1CCCC1(C)C(=O)Nc1ccc(C)c(C)c1 (configuration not stated) | -1.4 | x | 4.5% | -16.3% | 13.4% | 27.5%
CCCCCCCCN1C(=O)[C@H](CC(=O)NCc2ccc(C)o2)C[C@@]2(C(=O)OCC)CCC=C12 | x | x | u | 16.4µM* | x | x
CN(C)C(=O)c1cccc(-c2cnc3c(NC=O)cc(-c4cccc(C(F)(F)F)c4)cn23)c1 | 0.0 | x | 8.2µM* | 8.2µM* | -17.9% | u
CCCS(=O)(=O)c1c(S(=O)(=O)CCC)c2ccc(C(N)=O)cn2c1C(=O)c1ccc(F)cc1 | 27.2 | 4.8% | 4.2% | -3.1% | 2.3% | -1.3%
COc1ccccc1NC(=O)CN1CCN(CC(=O)Nc2ccc(OCc3ccccc3)cc2)CC1 | u | 3.2% | u | 16.4µM* | -20.4% | u
Cn1ccc2c(OCC(=O)Nc3cc(C(F)(F)F)ccc3Cl)cccc2c1=O | x | -2.6% | 25.9µM* | 14.6µM* | 1.1% | -12.7%
COc1ccc(NC(=S)N2CCN(c3ncccn3)CC2)c(OC)c1 | 9.2 | x | 1.5% | -12.7% | -19.1% | -1.8%
Cc1cccc(-c2nc(SCCCOc3ccc(Cl)c(C)c3)n3[nH]c(=O)cc3n2)c1 | x | 2.6% | u | u | -16.6% | u
O=C(Nc1cccc(C(F)(F)F)c1)C1CCCN(S(=O)(=O)c2cccc3nsnc23)C1 (configuration not stated) | x | 2.3% | 16.4µM* | 20.6µM* | -17.3% | 6.31µM*
CCc1cccc2cc(C(O)CNC(C)(C)C)oc12 (configuration not stated) | x | 5.6% | x | x | x | x
Cc1c(Cl)cccc1N(CC(=O)NC(C)c1ccccc1)S(C)(=O)=O (configuration not stated) | -7.9 | 2.6% | 13.8% | -15.6% | -11.1% | 8.4%
COC(=O)CSc1nc(C)cc(Oc2ccccc2)n1 | 9.6 | 0.0% | 0.2% | -16.6% | -14.5% | 1.8%
COC(=O)c1cnc(Oc2c(Cl)cc(N)cc2Cl)cc1C(F)(F)F | x | x | u | 14.6µM* | -14.2% | -29.5%
COc1cccc(NC(=O)CSc2ncc3c(n2)-c2ccc(Cl)cc2N(C)S3(=O)=O)c1 | x | 7.9% | -16.2% | -29.8% | -17.5% | 6.6%
COc1ccc(CCNC(=O)c2ccc(-c3cccc([N+](=O)[O-])c3)o2)cc1OC | -28.9 | 0.0% | u | 20.6µM* | -20.7% | 13.4%
COc1cccc(CNC(=O)c2ccc3c(c2)nc2n3CCOC2)c1OC | x | 2.7% | 5.6% | -9.7% | -2.0% | -0.7%
CCn1ccc2cc(S(=O)(=O)N3CCC(C(=O)NCCc4ccccc4)CC3)ccc21 | x | 5.3% | -22.5% | -28.6% | 6.6% | u
Cc1nc(N2CCN(c3ccccn3)CC2)c2c(C)c(C(=O)Nc3ccc(Br)cc3C)sc2n1 | -24.2 | 7.0% | 16.4µM* | u | 20.8% | 4.9%
CCOC(=O)c1c(N)sc2c1CCC1C(=O)N(C3CCCCC3)C(=O)C21 (configuration not stated) | -18.9 | 3.1% | u | 25.9µM* | 6.6% | 0.0%
SMILES | IL-1B inflam inh | TDP1 inh | TDP1 cell CPT | DT40 TDP1 no CPT | HepG2 viability | TGFb SMAD3 inh
COc1ccccc1C1c2ccc3ccccc3c2Oc2ncn(CCN(C)C)c(=N)c21 (configuration not stated) | -97.6* | x | u | 16.4µM* | 15.8µM* | u
CCCCCCCCN1C(=O)[C@H](CC(=O)NCc2ccccc2)C[C@@]2(C(=O)OC)CCCCC=C12 | -82.2* | x | 16.4µM* | 14.6µM* | x | x
C/C=C1\COC(C(=O)NCc2cccc(OC)c2OC)(C(F)(F)F)C=C1C=C1CCCCC1 (configuration not stated) | u | 4.4% | 14.6µM* | 16.4µM* | -18.3% | u
COc1ccc(NS(=O)(=O)c2ccc3oc(Nc4ccc5c(c4)OCCO5)nc3c2)cc1 | -10.2 | 8.0% | u | 14.6µM* | -22.8% | u
O=C(CSc1nc(N2CCCCC2)nc(N2CCCCC2)n1)c1ccccc1 | -8.9 | 2.3% | u | u | -15.1% | 0.9%
O=C(Nc1ccc(C(=O)OCc2cc(=O)n3ccsc3n2)cc1)c1cccc(F)c1 | x | 6.2% | -20.4% | -1.4% | -18.8% | -3.5%
CCCCCCCNC(=O)C1(CC2CC(c3ccc(Cl)cc3)=NO2)CCN(C(=O)Cc2ccc(F)cc2)CC1 (configuration not stated) | -24.4 | x | u | u | -4.3% | 0.4%
Cc1cc(C)cc(C(=O)NCC(=O)N2CCC(C(N)=O)CC2)c1 | -7.3 | 0.1% | -1.6% | 6.0% | -1.7% | 5.5%
Cc1n[nH]c(C)c1C(=O)CC1(O)C(=O)N(CCc2ccccc2)c2ccc(Cl)cc21 (configuration not stated) | 5.0 | 6.8% | u | 23.1µM* | -6.8% | -35.2%
O=C(NC1CCCCC1)c1ccc(CSc2nc3cccnc3n2Cc2cccc(F)c2)cc1 | x | 8.7% | 10.3µM* | 5.17µM* | -30.7% | u
CCNC(=O)c1cc2c(c(-c3cccc(-c4ccccc4F)c3)n1)[C@H](CCO)N(C(=O)CC)C2 | 37.7 | x | 7.31µM* | 5.8µM* | x | x
CCCCCC(=O)N/N=C/c1ccc([N+](=O)[O-])o1 | 20.7 | 8.7% | 11.2µM* | u | 10µM* | u
O=C(C1CCN(S(=O)(=O)c2ccc(Cl)cc2)CC1)N1CCCC1 | 1.3 | x | 1.1% | u | -0.2% | 5.7%
COc1ccc(Cl)cc1NC(=O)Nc1ccccc1C(N)=O | 20.0 | 3.7% | 18.4µM* | 8.2µM* | -12.8% | -7.0%
COc1ccc(C=C2c3ccccc3C(=O)c3ccccc32)cc1O | x | 23.3% | x | x | x | x
O=C(CSc1nnc(-c2cccs2)n1-c1ccccc1)N1CCOCC1 | -10.0 | 4.3% | -3.9% | -16.5% | -16.8% | 1.3%
CC(NC(=O)c1cccc(S(=O)(=O)N2CCN(Cc3ccccc3)CC2)c1)c1ccc(Cl)cc1 (configuration not stated) | -5.6 | -6.0% | u | u | -0.7% | -7.1%
C=CCn1c(SCC(=O)Nc2ccc(N3CCOCC3)cc2)nnc1-c1ccco1 | 15.2 | x | 0.1% | -12.3% | -5.3% | 5.2%
COc1cccc(-c2cnc3c(NC=O)cc(-c4cccc(C(=O)N(C)C)c4)cn23)c1 | 147.7 | x | u | u | -38.6% | 3.55µM*

Screening data as filed in PubChem.
